Screening results: PubChem BioAssay, The Scripps Research Institute Molecular Screening Center
hgDAF12 agonist – agonists of H. glycines DAF-12 nuclear receptor | HEK293 GAL4-hgDAF12 UAS-luciferase reporter, agonist luminescence; normalized to butyrate control | activation, % at 6.8 µM | 1.8% of 370,000 active;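 active = activation above a cutoff set at the mean of all screened compounds plus 3 SD, cut at about 10% in these data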;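 note: 0% = DMSO wells and 100% = sodium butyrate wells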
DAX1 inh-1 – DAX1 (NR0B1) inhibition, primary screen; inhibition, % at 6.8 µM; AID 652010; 1.1% of 370,000 active; HEK293T StAR-luciferase reporter, SF-1/DAX-1 repression relief;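 active = inhibition above the mean over all tested compounds plus 3 SD, cut at about 3.6% in these data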;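 note: 0% = DAX-1 cells with DMSO and 100% = cells lacking DAX-1 with DMSO; higher inhibition means more luminescence from relief of DAX-1 repression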
ssDAF12 agonist – activators of S. stercoralis DAF-12 nuclear receptor. HEK293 ssDAF-12/GRIP1 lit1-tk-luc reporter, luminescence; % of 3 µM dafachronic acid response. activation, % at 6.8 µM. 1% of 370,000 active. AID 652126;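 active = activation above the mean over all tested compounds plus 3 SD, cut at about 0.9% in these data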;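 note: 0% = DMSO-only wells and 100% = 3 µM delta7-dafachronic acid wells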
hcDAF-12 act – H. contortus DAF-12 activation, primary screen. HEK293 hcDAF-12 lit1-tk-luc reporter, luminescence; 0% DMSO, 100% Δ7-dafachronic acid. activation, % at 6.8 µM. 1.4% of 370,000 active. AID 652067;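 active = activation above the mean of all tested compounds plus 3 SD, cut at about 5.5% in these data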;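 note: 100% = response to 3 µM Δ7-dafachronic acid high control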
DAX1 inh-2 – inhibits human nuclear receptor DAX1. HEK293 Gal4-DAX1 luciferase reporter, luminescence. AID 504766. inhibition, % at 6.75 µM. P51843. 0.99% of 340,000 active;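 active = inhibition above the mean over all tested compounds plus 3 SD, cut at about 4.2% in these data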;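 note: 0% = DAX1-transfected cells with DMSO and 100% = empty-vector control cells with DMSO; inhibition shows as a rise in luminescence from relieved DAX1 repression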
Wee1 stabilizer – inhibitors of human Wee1 degradation | P30291 | HeLa Luc-Wee1K328M stability, luciferase luminescence; 100% = proteasome inhibitor MG132 effect | reporter increase, % at 5 µM | 1.2% of 220,000 active;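 active = activation above the mean of all tested compounds plus 3 SD, set per screening run, cut at about 8.8% in these data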;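 note: cells exposed to compound for 20 h before luminescence read; 0% = DMSO alone and 100% = MG132 at 30 µM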
Target sequence (P30291 whole entry K328M): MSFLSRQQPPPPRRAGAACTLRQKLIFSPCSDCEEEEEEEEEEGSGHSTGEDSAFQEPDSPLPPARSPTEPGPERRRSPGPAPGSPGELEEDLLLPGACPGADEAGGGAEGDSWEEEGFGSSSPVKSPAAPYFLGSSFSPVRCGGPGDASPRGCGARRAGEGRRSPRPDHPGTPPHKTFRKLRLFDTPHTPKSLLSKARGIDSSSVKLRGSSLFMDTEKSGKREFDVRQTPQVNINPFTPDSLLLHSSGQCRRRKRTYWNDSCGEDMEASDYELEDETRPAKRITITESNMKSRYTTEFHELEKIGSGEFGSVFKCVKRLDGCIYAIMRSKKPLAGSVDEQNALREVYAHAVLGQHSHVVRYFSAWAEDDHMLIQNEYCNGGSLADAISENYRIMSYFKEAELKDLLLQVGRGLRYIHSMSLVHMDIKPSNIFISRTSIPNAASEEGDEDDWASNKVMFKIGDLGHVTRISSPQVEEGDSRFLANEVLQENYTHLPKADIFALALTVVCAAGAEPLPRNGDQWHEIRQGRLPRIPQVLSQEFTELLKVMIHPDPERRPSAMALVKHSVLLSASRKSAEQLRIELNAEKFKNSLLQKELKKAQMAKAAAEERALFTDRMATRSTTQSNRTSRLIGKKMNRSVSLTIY
* = called active by the depositor; nt = not tested or not shown. This is a sample that favours compounds with a hit; in the whole collection about 4.6% have one here.

SMILES	hgDAF12 agonist	DAX1 inh-1	ssDAF12 agonist	hcDAF-12 act	DAX1 inh-2	Wee1 stabilizer
COc1ccc(OC)c(S(=O)(=O)Nc2c(NC3CCCCC3)c3ccccc3oc2=O)c1	nt	nt	nt	nt	0	nt
Cc1cccc(-c2ccc3c(c2)C2CC3CCN2Cc2ccc3c(c2)OCO3)c1 (centres undefined)	0	4.0*	0	-1	-1	nt
C=CCn1c(C)cc(C(=O)COC(=O)c2n[nH]c(=O)c3ccccc23)c1C	8	2	-1	1	0	nt
Cc1c(C(=O)c2ccccc2)oc2ccc3ccccc3c12	8	1	-1	2	6.6*	0
C=CCOc1c(CNc2cccc(C(=O)O)c2)cccc1OCC	0	1	-1	-1	1	0
O=C(/C=C\c1ccco1)c1ccc(NC(=O)c2ccco2)cc1	11*	1	-1	1	0	-2
O=C(COC(=O)COc1cccc(C(F)(F)F)c1)Nc1ccc(N2CCOCC2)cc1	0	-2	-1	6.1*	0	nt
CCCOc1ccc(/C=N/Nc2ccccn2)cc1OC	8	2	-1	0	1	6
COc1cc(OC)cc(C(=O)NC(=S)NCc2ccco2)c1	nt	nt	nt	nt	-1	-2
Cc1ccc(-n2ncc3c(SCC(N)=O)ncnc32)cc1C	8	2	0	5	4.3*	nt
Oc1ccccc1N=Cc1c(O)ccc2ccccc12	-3	-1	1	5.9*	-2	1
O=C(CN1C(=O)c2ccccc2S1(=O)=O)NCc1ccc(F)cc1	0	0	0	-1	1	nt
O=C(Nc1ccc(F)cc1)c1cc2ccccc2o1	10	1	1.6*	6.5*	4.3*	nt
CCCCNC(=O)C[C@H]1C[C@@]2(C(=O)OC)C(=C[C@H](C3CCCC3)O[C@@H]2C)N(Cc2ccco2)C1=O	-1	-1	-2	-3	nt	nt
CSc1nc2ccc(NC(=O)c3cc4ccccc4o3)cc2s1	12*	3	0	2	3	6
O=C(NCCC(c1ccccc1)c1ccccc1)c1cnc2sccn2c1=O	-3	-1	-1	1	2	11*
COc1ccc(C(=O)NC2=NCCS2)cc1	12*	2	0	0	1	nt
COc1ccc(-c2csc(NC(=O)CN3C(=O)CCC3=O)n2)cc1	-3	0	-1	-2	2	-1
CC(C)c1ccc(Nc2n[nH]c(=S)s2)cc1	6	1	-1	0	nt	nt
O=C(NCc1ccccc1Cl)C1CCC(CNS(=O)(=O)c2cccc3cccnc23)CC1 (centres undefined)	-1	-2	-1	-1	nt	nt
O=C(NC1CCCCN(Cc2ccc(Cl)cc2)C1=O)c1ccc(F)c(F)c1 (centres undefined)	1	-2	0	-3	nt	nt
COc1ccc(S[C@]2(C(=O)N3CCN(c4ncccn4)CC3)CC(=O)N[C@@H]2c2ccc(OC)cc2)cc1	3	-1	0	-1	nt	nt
CC(=O)N1CCCN(C(=O)c2cc(COc3c(F)cccc3F)on2)CC1	1	-1	-1	0	1	nt
O=C1NC(c2ccc3c(c2)OCO3)Nc2ccccc21 (centres undefined)	2	1	-1	1	1	11*
CC(C)(C)N=Cc1cc(-c2ccccc2)sc1O	12*	2	0	1	2	-1
SMILES	hgDAF12 agonist	DAX1 inh-1	ssDAF12 agonist	hcDAF-12 act	DAX1 inh-2	Wee1 stabilizer
COc1cc(NC(=O)c2csc3c2CCCC3)ncn1	12*	3	0	0	3	1
COC(=O)C1CN(Cc2ccc(OC)cc2)CCS(=O)(=O)N1Cc1cn(Cc2ccc(OC)cc2)nn1 (centres undefined)	-3	0	-1	-2	nt	nt
COc1ccc(CCNC(=O)CCCCCNc2nc(=S)[nH]c3ccccc23)cc1OC	-4	-1	-2	-2	-3	10*
c1ccc(-c2noc(-c3ccccc3-c3ccccc3)n2)cc1	0	0	-1	-1	0	0
O=C1CCCN1CCCNc1ncnc2c1cnn2-c1ccc(Cl)cc1	1	0	0	-1	0	-1
COc1ccccc1C(CNC(=O)c1cc(S(=O)(=O)N2CCOCC2)ccc1C)N1CCCC1 (centres undefined)	3	0	-1	1	0	nt
COc1cc([N+](=O)[O-])c2nc(C(=O)O)ccc2c1	0	-3	-1	-2	2	nt
